Consider 13 molecules from PubChem BioAssay (NCATS).

Inconclusive results are not listed. A number with no mark means an inactive call. Active and inactive are the calls of the source. Calls follow the shape of the dose curve; as a rule, active = well fitted curve in the direction sought with a large enough effect; inconclusive = small, poorly fitted or top-dose-only effect, or another doubt; inactive = no such curve, though single readings can be large; an effect the other way counts as inactive or inconclusive.

Assay [1] is described as follows: qHTS to identify inhibitors of the type 1 interferon - major histocompatibility complex class I in skeletal muscle: primary screen against the NCATS Pharmaceutical Collection (AID 1347407).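 Also: luminescence of HiBiT knocked into endogenous HLA-B as interferon-induced MHC class I level; % is scaled to controls: 0 for no effect and ±100 for the full control effect.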 Put shortly: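 Cells were seeded with 4 ng/ml IFN-beta, incubated 1 h, then dosed with compounds over eight 1:5 steps up to 46 uM final. After 24 h at 37 C, HiBiT lytic reagent was added and luminescence read after 10 min lysis in the dark.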
(qHTS replaces the single test concentration by a dilution series.)

Assay [2] has as its target Protein phosphatase 1D (Homo sapiens) (UniProt O15297). The assay can be described thus: RapidFire Mass Spectrometry qHTS Assay for Modulators of WT P53-Induced Phosphatase 1 (WIP1) (AID 1347424).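 Also: series mostly up to about 63 µM; plate controls were DMSO wells for no effect and GSK830371 inhibitor control at 10 µM for full effect.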 The method, boiled down: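 RapidFire MS readout of dephosphorylated VEPPL-S-QETFS product, with 1 uM isotope-labelled peptide standard. Reaction: 10 nM WIP1, 2 uM phosphopeptide substrate, 5 min, room temperature, after 1 h compound preincubation; stopped with 0.5% formic acid.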

Assay [3] has the same target. The assay can be described thus: Rhodamine-PBP qHTS Assay for Modulators of WT P53-Induced Phosphatase 1 (WIP1) (AID 1347425). Also: % of control where 0% means no effect. Put shortly:
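5 nM WIP1 + 10 uM Rh-PBP, 50 mM Tris pH 7.5, 30 mM MgCl2, 1 mM TCEP, 0.1 mM EGTA, BSA; cpds pinned, 1 hr RT; + 10 uM phosphopeptide; fluorescence 1-min reads x 11 min; delta = f1 - f0.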

Assay [4] is described as follows: Primary qHTS for inhibitors of La Crosse Virus (LACV) - induced cell death in SH-SY5Y cells (AID 1508616).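 Also: top concentration of the series differs between compounds; 0% = infected DMSO wells and 100% = uninfected DMSO wells; higher means more rescue of cells from virus-induced death.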 The method, boiled down:
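Rescue of virus-induced death was read as ATPLite luminescence after 6 days at 37C, scaled between DMSO wells with LACV and without virus. Cells were SH-SY5Y, 6000/well, infected at 0.01 MOI after compound addition.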

Assay [5] addresses Calcium and integrin-binding protein 1 (Homo sapiens) (UniProt Q99828). The assay can be described thus: Primary qHTS for Identification of Calcium Integrin Binding Protein 1 (CIB1) Competitor (AID 1508620).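 Also: GST tagged CIB1 binding a fluorescein labelled alphaIIb integrin peptide tracer; top concentration of the series differs between compounds; % is scaled to controls: 0 for no effect and ±100 for the full control effect.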 Put shortly:
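Fluorescence polarization competition: GST-tagged CIB1 (1 uM final) preincubated with compound 15 min at room temperature, then FITC-labelled alphaIIb peptide (100 nM final) added. After 15 min at room temperature, polarization read at Ex 480/Em 540.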

Assay [6] in a line: Primary qHTS for small molecule stabilizers of the endoplasmic reticulum resident proteome: Secreted ER Calcium Modulated Protein (SERCaMP) assay (AID 1508630). Also: % is scaled to controls: 0 for no effect and ±100 for the full control effect. The method, boiled down:
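The SH-SY5Y reporter protocol was run at 3 concentrations up to 38.3 uM (primary) or 11 concentrations (follow-up): 16 h compound, 100 nM thapsigargin for 4 h, then extracellular luciferase luminescence.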

Assay [7] can be described thus: Counterscreen qHTS for small molecule stabilizers of the endoplasmic reticulum resident proteome: GLuc-NoTag assay (AID 1508627).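 Also: series mostly up to about 76 µM; 0% = thapsigargin alone and -100% = DMSO vehicle control.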 The method, boiled down:
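Counterscreen line: SH-SY5Y-GLuc-NoTag. Seed, 5 h; compound, 19 h; thapsigargin 100 nM, 4 h; 37C/5% CO2. Readout: secreted GLuc luminescence, coelenterazine 0.07x final, no lysis.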

Assay [8] can be described thus: Confirmatory qHTS for small molecule stabilizers of the endoplasmic reticulum resident proteome: Secreted ER Calcium Modulated Protein (SERCaMP) assay (AID 1508628). Also: nearly all actives have a fitted effect of over 40% in size. Also: potency is read from the fitted curve at half-maximal effect. The method, boiled down: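 Reporter secretion upon ER calcium depletion (100 nM thapsigargin, 4 h, 37C) is measured as medium luminescence with coelenterazine, after 16 h compound pretreatment of SH-SY5Y-GLuc-SERCaMP cells; primary at three concentrations up to 38.3 uM, follow-up at 11 (up to 76.6 uM).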

Assay [9] in a line: Cell Viability qHTS for small molecule stabilizers of the endoplasmic reticulum resident proteome (AID 1508629).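 Also: human SH-SY5Y neuroblastoma cells carrying the GLuc-SERCaMP reporter; compound exposure about 46 h in total before the viability read; % is scaled to controls: 0 for no effect and ±100 for the full control effect.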 The settings on record: cell viability counter-screen, 100 nM thapsigargin for final 4 h.

Protein phosphatase 1D (Homo sapiens), sequence (O15297 whole entry, looked up): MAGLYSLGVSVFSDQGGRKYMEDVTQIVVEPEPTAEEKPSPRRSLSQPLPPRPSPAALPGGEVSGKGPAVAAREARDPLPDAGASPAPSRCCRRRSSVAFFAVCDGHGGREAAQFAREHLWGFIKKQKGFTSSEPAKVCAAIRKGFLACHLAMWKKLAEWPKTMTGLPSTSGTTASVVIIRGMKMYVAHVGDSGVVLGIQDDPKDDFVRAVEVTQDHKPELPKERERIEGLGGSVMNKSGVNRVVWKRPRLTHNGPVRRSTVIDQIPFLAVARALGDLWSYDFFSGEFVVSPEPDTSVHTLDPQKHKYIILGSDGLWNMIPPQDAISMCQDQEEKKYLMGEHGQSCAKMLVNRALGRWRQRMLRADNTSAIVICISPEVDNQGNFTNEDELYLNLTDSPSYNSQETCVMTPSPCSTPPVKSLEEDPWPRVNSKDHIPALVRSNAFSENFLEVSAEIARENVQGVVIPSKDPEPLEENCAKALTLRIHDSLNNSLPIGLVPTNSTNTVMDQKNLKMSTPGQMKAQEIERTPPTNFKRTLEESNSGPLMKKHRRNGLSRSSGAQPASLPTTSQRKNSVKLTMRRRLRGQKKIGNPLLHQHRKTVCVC
Calcium and integrin-binding protein 1 (Homo sapiens), sequence (Q99828 whole entry, looked up): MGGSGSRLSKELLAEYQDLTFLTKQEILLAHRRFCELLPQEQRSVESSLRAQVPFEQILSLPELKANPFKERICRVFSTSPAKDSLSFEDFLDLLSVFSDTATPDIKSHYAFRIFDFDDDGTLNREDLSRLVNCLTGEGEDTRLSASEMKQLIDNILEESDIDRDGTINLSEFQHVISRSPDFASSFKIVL

Consider `Cc1ccc2nc(N)[nH]c(=O)c2c1Sc1ccncc1`, for which the Potency entry in [1] and in assay [6] was “inactive” in each case. For the same molecule, the molecule was classed as inactive in assay [2], in assay [3], in assay [4] and in [5].
Regarding `CC(C)(C)NCC(O)COc1ccc(NC(=O)NC2CCCCC2)cc1` (configuration not stated), the Potency result in [1] and in [6] was “inactive” throughout. Also, the molecule was called inactive in [2], in assay [3], in assay [4] and in assay [5].
As to `CC(=O)CCC(=O)O`, the Potency entry in assay [1] and in [6] was “inactive” throughout. Also, the outcome in [2], in [3], in assay [4] and in assay [5] was inactive.
On to `CCCCN1CCCC[C@H]1C(=O)Nc1c(C)cccc1C`, for which the Potency result in [1] and in assay [6] was “inactive” in each case. For the same molecule, the call in [2], in assay [3], in [4] and in [5] was inactive.
Consider `Cn1cc[nH]c1=S`, for which the Potency entry in assay [1] and in assay [6] was “inactive” each time. Further, the result in assay [2], in [3], in assay [4] and in assay [5] was inactive.
Consider `Nc1ccc(S(=O)(=O)Nc2nccs2)cc1`, for which the Potency entry in assay [1] and in assay [6] was “inactive” throughout. The result in [2], in [3], in [4] and in assay [5] was inactive.
For the molecule `[O-][n+]1cccc(CO)c1`, the Potency result in assay [1] and in assay [6] was “inactive” each time. Moreover, the molecule was classed as inactive in [2], in assay [3], in assay [4] and in assay [5].
On to `NS(=O)(=O)c1cc2c(cc1C(F)(F)F)NC(Cc1ccccc1)NS2(=O)=O` (configuration not stated), for which the Potency result in assay [1] and in assay [6] was “inactive” throughout. For the same molecule, the outcome in assay [2], in [3], in [4] and in assay [5] was inactive.
For `CN(C)CCN(Cc1ccccc1)c1ccccn1`, the Potency entry in assay [1] and in [6] was “inactive” each time. The result in [2], in assay [3], in assay [4] and in assay [5] was inactive.
For the molecule `O=c1cc(CO)occ1O`, the Potency entry in [1], in [7] and in [8] was “inactive” each time. Moreover, the result in assay [2], in [3], in assay [4] and in assay [5] was inactive. Also, the max response in assay [9] was 8.05%.
On to `CC1(C)[C@@H]2CC[C@@]1(C)C(=O)C2`, for which the Potency result in [1] and in assay [6] was “inactive” in each case. Also, the result in assay [2], in assay [3], in assay [4] and in assay [5] was inactive.
For the molecule `CN1CCCCC1CCN1c2ccccc2Sc2ccc(S(C)=O)cc21` (configuration not stated), the Potency entry in [1] and in assay [7] was “inactive” in each case. Also, the molecule was called inactive in [2], in assay [3], in assay [4] and in assay [5]. In addition, in assay [8], the Potency is 12.6 µM (active). In addition, in [9], the max response was -1.8%.
`CCOC(CN1CCN(CC(C)C(=O)c2ccccc2)CC1)c1ccccc1` (configuration not stated): the Potency entry in [1] and in [6] was “inactive” in each case. Also, the result in assay [2], in [3], in [4] and in assay [5] was inactive.
